Consider five molecules from PubChem BioAssay.

Calls of active or inactive are those of the source. Unless noted, the rule behind the calls is not given here.

Test [1] in a line: compounds binding Alexa647 anti-His antibody – biochemical, small-molecule microarray, 635 nm fluorescence, artefact control for SMM control protein annotation, primary screen (AID 1128).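 Note: score merges feature fluorescence with signal-to-noise for each printed compound spot.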 The note with it: higher = more signal.
In test [2] the test system is Human papillomavirus type 1a E7 protein (residues 1-88). The test is described as follows: HPV1a E7 small-molecule binders, primary screen, biochemical, small-molecule microarray, residues 1-88, 635 nm (AID 1129). The note with it: small-molecule microarray binding, fluorescence 635 nm; higher = more signal.
The target of test [3] is Focal adhesion kinase 1 (Homo sapiens) (UniProt Q05397). Briefly: PTK2 protein binding on printed compound slides – biochemical, small-molecule microarray, 635/667 nm fluorescence, BSA, DTT, primary screen (AID 1130).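 Note: composite of spot emission at 667 nm and signal to noise over triplicate slides.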 Conditions: 635 nm fluorescence, higher = more signal.
Focal adhesion kinase 1 (Homo sapiens), sequence (Q05397 whole entry, looked up): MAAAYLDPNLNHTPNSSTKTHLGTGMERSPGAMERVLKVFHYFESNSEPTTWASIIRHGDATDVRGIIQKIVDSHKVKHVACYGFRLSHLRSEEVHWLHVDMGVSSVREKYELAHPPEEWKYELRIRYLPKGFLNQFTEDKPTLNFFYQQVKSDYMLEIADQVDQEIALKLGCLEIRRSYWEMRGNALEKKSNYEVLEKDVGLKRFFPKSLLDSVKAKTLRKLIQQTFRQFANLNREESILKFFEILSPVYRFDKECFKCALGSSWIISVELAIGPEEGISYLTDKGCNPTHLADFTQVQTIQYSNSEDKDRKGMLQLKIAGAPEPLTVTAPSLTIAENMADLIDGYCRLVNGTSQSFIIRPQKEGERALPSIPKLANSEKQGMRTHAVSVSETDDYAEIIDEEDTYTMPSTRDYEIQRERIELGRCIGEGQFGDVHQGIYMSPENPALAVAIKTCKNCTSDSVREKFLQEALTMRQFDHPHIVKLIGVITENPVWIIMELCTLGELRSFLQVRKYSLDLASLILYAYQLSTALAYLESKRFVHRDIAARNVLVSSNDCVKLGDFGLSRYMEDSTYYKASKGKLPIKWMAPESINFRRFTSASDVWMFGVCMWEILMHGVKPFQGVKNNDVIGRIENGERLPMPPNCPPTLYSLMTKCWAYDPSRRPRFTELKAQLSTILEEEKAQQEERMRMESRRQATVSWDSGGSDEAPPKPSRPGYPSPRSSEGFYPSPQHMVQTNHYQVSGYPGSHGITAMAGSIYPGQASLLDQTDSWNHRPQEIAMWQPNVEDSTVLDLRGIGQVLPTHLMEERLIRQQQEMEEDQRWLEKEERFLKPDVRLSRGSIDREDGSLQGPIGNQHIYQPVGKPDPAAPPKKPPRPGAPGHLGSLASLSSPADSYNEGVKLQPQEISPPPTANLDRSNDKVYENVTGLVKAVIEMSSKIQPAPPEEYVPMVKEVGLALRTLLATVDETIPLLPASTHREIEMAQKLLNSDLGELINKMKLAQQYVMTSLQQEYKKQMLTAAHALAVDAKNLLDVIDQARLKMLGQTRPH
The subject of test [4] is Fibrinogen (Alexa647-labelled). Briefly: Alexa647-fibrinogen binding to printed small molecules – biochemical, small-molecule microarray, 635/667 nm fluorescence, artefact control for SMM control-protein annotation, profiling panel (AID 1131).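 Note: z-score merges 667 nm fluorescence with per-spot signal-to-noise over triplicate slides.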 The note with it: fibrinogen-A647 binding fluorescence, higher = more signal.
The target in test [5] is Follistatin (Homo sapiens) (UniProt P19883). Briefly: FST protein binding to printed compounds – biochemical, small-molecule microarray, 635/667 nm fluorescence, primary screen (AID 1132). The note with it: 635 nm fluorescence, higher = more signal.
Follistatin (Homo sapiens), sequence (P19883 whole entry, looked up): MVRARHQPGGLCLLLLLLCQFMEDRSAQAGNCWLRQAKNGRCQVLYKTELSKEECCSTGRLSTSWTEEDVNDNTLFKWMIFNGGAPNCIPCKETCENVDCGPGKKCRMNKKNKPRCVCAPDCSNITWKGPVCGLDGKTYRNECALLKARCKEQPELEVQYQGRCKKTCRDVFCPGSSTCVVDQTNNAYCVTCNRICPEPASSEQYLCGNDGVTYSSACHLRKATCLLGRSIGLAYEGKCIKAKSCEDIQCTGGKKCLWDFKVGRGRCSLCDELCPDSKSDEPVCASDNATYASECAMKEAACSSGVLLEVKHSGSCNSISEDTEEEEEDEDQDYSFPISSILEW
For test [6], the target named is Fibroblast growth factor 2 (Homo sapiens) (UniProt P09038). The test is described as follows: basic fibroblast growth factor binding to printed compounds – biochemical, small-molecule microarray, 635/667 nm fluorescence, primary screen (AID 1133). Conditions: FGF2, fluorescence 635/667, higher = more signal.
Fibroblast growth factor 2 (Homo sapiens), sequence (P09038 whole entry, looked up): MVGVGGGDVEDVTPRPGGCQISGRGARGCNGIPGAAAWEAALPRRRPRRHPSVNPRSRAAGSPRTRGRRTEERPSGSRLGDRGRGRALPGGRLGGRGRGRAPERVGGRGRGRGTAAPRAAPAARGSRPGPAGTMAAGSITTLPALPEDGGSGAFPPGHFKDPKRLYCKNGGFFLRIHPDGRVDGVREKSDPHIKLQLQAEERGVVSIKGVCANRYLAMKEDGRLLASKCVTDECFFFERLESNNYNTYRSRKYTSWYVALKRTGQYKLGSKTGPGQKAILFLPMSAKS
Test [7] can be described thus: JC-1 mitochondrial potential readout, lung cancer cells – cell-based, A549, JC-1 fluorescence, basal, 24 h, 100 nL, profiling panel (AID 1138).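 Note: A549 lung adenocarcinoma cells under basal conditions with no added stimulus; test concentration not given here.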 The note with it: higher = more signal.
The subject of the next test is Lefty1. Briefly: Lefty1 protein binding to printed compounds – biochemical, small-molecule microarray, 635/667 nm fluorescence, primary screen (AID 1139). The note with it: fluorescence 635/667, higher = more signal.
Test [8] has as its system wheat germ agglutinin (Triticum aestivum), Alexa647-labelled. The test is described as follows: Alexa647-WGA lectin binding to printed small molecules – biochemical, small-molecule microarray, 635/667 nm fluorescence, artefact control for SMM control-protein annotation, profiling panel (AID 1140).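 Note: score merges 667 nm feature emission with signal to noise over triplicate slides.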 Conditions: WGA-A647 binding, 635 nm fluorescence, higher = more signal.
The target in test [9] is Luciferin 4-monooxygenase (Photinus pyralis) (UniProt P08659). The test is described as follows: inhibition of purified Photinus pyralis luciferase – biochemical, luminescence, purified enzyme, 2006 set, primary screen (AID 1141).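 Note: cell-free assay with purified firefly luciferase at 100 ng per well in PBS; test concentration not given here.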 The note with it: purified firefly luciferase, SteadyGlo luminescence, 30 min; higher = more signal, called active from +8 up or from −8 down.
Luciferin 4-monooxygenase (Photinus pyralis), sequence (P08659 whole entry, looked up): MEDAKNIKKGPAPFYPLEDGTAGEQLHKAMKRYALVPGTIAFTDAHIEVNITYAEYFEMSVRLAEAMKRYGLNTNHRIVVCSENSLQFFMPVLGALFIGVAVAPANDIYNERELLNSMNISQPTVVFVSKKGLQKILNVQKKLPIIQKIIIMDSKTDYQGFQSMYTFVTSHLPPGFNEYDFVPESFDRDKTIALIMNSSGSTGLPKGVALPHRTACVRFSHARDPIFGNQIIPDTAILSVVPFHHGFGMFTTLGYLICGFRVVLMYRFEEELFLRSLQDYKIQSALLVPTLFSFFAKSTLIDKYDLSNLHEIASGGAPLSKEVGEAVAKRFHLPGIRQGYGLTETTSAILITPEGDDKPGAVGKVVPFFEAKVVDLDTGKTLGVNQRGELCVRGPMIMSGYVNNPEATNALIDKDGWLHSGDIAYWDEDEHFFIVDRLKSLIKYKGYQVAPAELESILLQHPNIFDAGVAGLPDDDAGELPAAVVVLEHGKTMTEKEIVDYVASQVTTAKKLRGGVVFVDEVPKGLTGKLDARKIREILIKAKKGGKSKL
The subject of test [10] is Wnt5a (protein binding on small-molecule microarray). The test is described as follows: small molecules binding Wnt5a protein – biophysical, small-molecule microarray, 635/667 nm fluorescence, primary screen (AID 1142).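 Note: fluorescence read at 667 nm with signal to noise per printed feature.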 Conditions: 635 nm fluorescence, higher = more signal.
Test [11] is described as follows: ATP-based viability of Huh7 replicon cells – cell-based, CellTiter-Glo luminescence, basal, 48 h, cytotoxicity control for HCV replication inhibitor project, primary screen (AID 1143).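 Note: Huh7 hepatoma cells carrying a hepatitis C replication reporter with no stimulus; test concentration not given here.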 Conditions: higher = more signal, called active from +8 up or from −8 down. A general note: In antiviral work, replicon cells carry a viral genome segment that copies itself.
Test [12] in a line: Pseudomonas biofilm growth suppression – PAO1 strain, BacTiter-Glo luminescence, LB-PBS, primary screen (AID 1144). The note with it: P. aeruginosa PAO1 biofilm, 12 h, higher = more signal.
Test [13] is described as follows: basal CRE-LacZ reporter activity in PC12 – cell-based, unstimulated, primary screen (AID 1145). Conditions: no forskolin, luminescence, 4.5 h, higher = more signal, called active from +8 up or from −8 down.
A short description of test [14]: forskolin-driven CRE-LacZ activity in PC12 – cell-based, CRE-LacZ reporter, forskolin-stimulated, primary screen (AID 1146).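 Note: PC12 cells with 6xCRE LacZ reporter stimulated by forskolin 10 µM; beta-galactosidase reporter signal reflecting CREB driven transcription.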 Conditions: luminescence, 4.5 h, higher = more signal, called active from +8 up or from −8 down.
The target in test [15] is Streptavidin (Streptomyces avidinii) (UniProt P22629). Briefly: compounds binding control protein streptavidin – biophysical, small-molecule microarray, 635/667 nm fluorescence, artefact control for SMM compound annotation, primary screen (AID 1147).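 Note: signal reflects streptavidin binding to arrayed compounds as a control protein.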 The note with it: higher = more signal.
Streptavidin (Streptomyces avidinii), sequence (P22629 whole entry, looked up): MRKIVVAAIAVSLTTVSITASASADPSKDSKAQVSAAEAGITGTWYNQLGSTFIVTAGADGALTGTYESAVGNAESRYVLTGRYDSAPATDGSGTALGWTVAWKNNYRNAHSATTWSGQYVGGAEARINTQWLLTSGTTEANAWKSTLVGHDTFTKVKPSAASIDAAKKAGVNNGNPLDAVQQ
Test [16] is described as follows: probe aInhba binding on compound microarray – biochemical, small-molecule microarray, 635/667 nm fluorescence, primary screen (AID 1148).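 Note: score merges 667nm spot fluorescence with signal-to-noise for antibody binding to printed compounds.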 Conditions: higher = more signal.
Test [17] deals with Torsin-1A (Homo sapiens) (UniProt O14656). The test is described as follows: TOR1A wild-type binding on microarray – cell lysate, small-molecule microarray, lysate, 635/667 nm, primary screen (AID 1149). The note with it: COS7 hTOR1A-WT lysate, 635 nm fluorescence, higher = more signal.
Torsin-1A (Homo sapiens), sequence (O14656 whole entry, looked up): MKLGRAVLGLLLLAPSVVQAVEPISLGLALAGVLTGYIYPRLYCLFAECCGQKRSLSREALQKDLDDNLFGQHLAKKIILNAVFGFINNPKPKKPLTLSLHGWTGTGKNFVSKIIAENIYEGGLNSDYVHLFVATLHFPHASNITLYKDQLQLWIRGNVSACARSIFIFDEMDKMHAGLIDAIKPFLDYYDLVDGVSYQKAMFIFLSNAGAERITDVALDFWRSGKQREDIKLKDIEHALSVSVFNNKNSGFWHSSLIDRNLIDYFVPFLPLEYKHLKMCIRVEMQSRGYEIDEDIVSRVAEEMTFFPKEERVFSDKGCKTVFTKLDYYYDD
Test [18] has the same target. The test is described as follows: torsin A mutant lysate binding on microarrays – cell lysate, small-molecule microarray, COS7 lysate, 635/667 nm fluorescence, primary screen (AID 1150).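 Note: score pools 667 nm emission and signal to noise measuring lysate protein binding.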 The note with it: COS7 hTOR1A mutant lysate, 635 nm fluorescence, higher = more signal.
Test [19] has as its system Sonic hedgehog protein (Shh). Briefly: Sonic hedgehog microarray binding compounds – biochemical, small-molecule microarray, 635/667 nm fluorescence, primary screen (AID 1151).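 Note: Shh protein binding to compounds spotted on small-molecule microarray slides; score combines spot fluorescence intensity with signal-to-noise across triplicate slides.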 The note with it: 635 nm fluorescence, higher = more signal.

For the molecule `[N-]=[N+]=NCc1ccccc1[C@H]1OC(c2ccc(OCCCO)cc2)=N[C@@]1(CCS(=O)(=O)c1ccccc1)C(=O)N1CCOCC1`, the composite z-score came to 0.997 in test [1]; 0.871 in test [2]; 0.176 in [3]; 1.04 in [4]; 1.31 in test [5]; 1.01 in [6]. Further, the composite z-score in the test with Lefty1 was -0.0664; in test [8], 1.35; in [10] it was 1.03; in test [15], 1.62; in test [16], 0.556; with Torsin-1A (Homo sapiens) [17] it was 1.7. In addition, the figures for the composite z-score (with Torsin-1A (Homo sapiens) [18]; in test [19]) were 1.85 and -0.164, respectively. Moreover, the z-score in [7] was -0.988; in test [9], -1.26 (inactive); in [11], -0.865 (inactive); in test [12], 0.164 (inactive); in test [13], 0.526 (inactive); in [14], 0.363 (inactive).
Take `O=C1OCC=C[C@H]2OC34C=CCN(c5ccc6ccccc6c5)C(=O)[C@H]3N(CCCO)C(=O)[C@@H]4[C@@H]12` (stereo not given in full): the composite z-score in [1] was -0.349; in test [2], -0.92; in test [3], -0.409; in test [4], -0.669; in test [5], 0.0786; in [6] it was -0.989. In addition, the composite z-score was -0.11 in the test with Lefty1; -0.645 in [8]; -0.701 in [10]; -0.835 in test [15]; -0.0675 in test [16]; -1.69 in the test with Torsin-1A (Homo sapiens) [17]. The composite z-score with Torsin-1A (Homo sapiens) [18] is -1.38; in test [19] it was -0.372. The z-score in test [7] is -0.506; in test [9], -0.18 (inactive); in [11], -2.14 (inactive); in [12], 0.179 (inactive); in [13], 0.337 (inactive); in test [14], 0.27 (inactive).
`COC(=O)[C@]1(Cc2ccccc2N=[N+]=[N-])N=C(c2ccc(OCCCO)cc2)O[C@@H]1c1ccccc1N=[N+]=[N-]`: the composite z-score is 2.87 in [1]; 0.825 in test [2]; 0.188 in test [3]; 0.482 in test [4]; 1.25 in test [5]; -0.0133 in [6]. Further, the composite z-score was 0.131 in the test with Lefty1; 0.149 in test [8]; -0.104 in test [10]; 0.105 in test [15]; -0.0762 in [16]; -1.45 with Torsin-1A (Homo sapiens) [17]. The results for the composite z-score (with Torsin-1A (Homo sapiens) [18]; in [19]) were 0.283 and 0.765, respectively. Further, the z-score in [7] is -0.856; in test [9], -1.42 (inactive); in [11], -5.35 (inactive); in test [12] it was 0.337 (inactive); in [13], 2.85 (inactive); in test [14] it was -1.04 (inactive).
For `Cc1ccc(S[C@]2(C(=O)NC3CC3)CC(=O)N(C3CCCCC3)[C@@H]2c2ccc(CO)cc2I)cc1`, the composite z-score in [1] came out at 0.104; in test [2], 1.21; in test [3], 0.176; in test [4], 0.304; in test [5], 1.26; in [6], 0.341. Moreover, the composite z-score in the test on Lefty1 is 0.87; in test [8], 0.368; in test [10] it was 0.136; in test [15], 0.936; in [16] it was -0.0375; in the test with Torsin-1A (Homo sapiens) [17] it was 0.254. For the same molecule, the composite z-score stood at 0.582 in the test with Torsin-1A (Homo sapiens) [18] and 1.77 in [19]. In addition, the z-score is 1.69 in [7]; 1.06 (inactive) in [9]; -3.4 (inactive) in test [11]; -0.128 (inactive) in test [12]; 0.362 (inactive) in test [13]; 0.681 (inactive) in test [14].
As to `C=CCC(OC(C)=O)[C@@H]1[C@@H](N(Cc2ccc(-c3cccc(C(F)(F)F)c3)o2)C(=O)c2ccc(C)cc2)c2cc(OCCCO)ccc2N1C(=O)c1ccc(-c2ccccc2)cc1` (stereo not given in full), the composite z-score in test [1] is -0.488; in [2], -0.626; in [3] it was 0.134; in test [4], -0.238; in test [5], 0.65; in [6] it was 0.0875. The composite z-score is 0.899 in the test with Lefty1; 0.639 in test [8]; 0.0167 in [10]; 0.535 in [15]; 0.0154 in [16]; -0.245 in the test with Torsin-1A (Homo sapiens) [17]. Further, the results for the composite z-score (in the test with Torsin-1A (Homo sapiens) [18]; in test [19]) were -0.141 and 1.32, respectively. Also, the z-score in test [7] was 2.31; in test [9], -1.4 (inactive); in test [11], 0.224 (inactive); in [12], -0.747 (inactive); in test [13], -0.463 (inactive); in test [14], -0.183 (inactive).
